Residue numbers refer to the chain shown, from its start. Over roughly 24,000 sequences, “enrichment r” has its median near 0.99; the highest 2% begin near 3.7. Shown is part of a subset that was picked to be rich in the highest values.
T1: UNK ZnF1-3 (human, UniProt Q9C0B0 31-174)
T1 sequence: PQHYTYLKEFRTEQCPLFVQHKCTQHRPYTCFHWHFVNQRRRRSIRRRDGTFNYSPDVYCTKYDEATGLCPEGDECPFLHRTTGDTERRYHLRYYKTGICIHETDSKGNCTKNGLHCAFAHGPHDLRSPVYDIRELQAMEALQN

B1: 28740388_28740508_4059_3pUTR_ENSMUSG00000048271_ENSMUST00000114884|mouse|control|control (ssRNA)
RNA: GGGAGUUCUACAGUCCGACGAUCUUUGAGCUGGUAACAUUCUUUCCUGAAUCUAAAACUCUGUGACCAAUCACAUAGCAGGAUCACGAAGAACAAGGUCUACAUGCAUUAUAAGCACUCGGAAACAAAAGAACACGAGAACAGCAACAGAGGAUUGAGCAUCA
B2: chr7:149068622:149068623:-_ENSMUSG00000025139_ENSMUST00000001950|mus_hu|mus_mus_mus_hu_False|58_98 (ssRNA)
RNA: GGGAGUUCUACAGUCCGACGAUCGUGAGGCCUCUGAGUGAGGUUCCUGGUCUGUCCUGGGUUAGAGUUGUUAAUAUCACUAAGUGGACCAUCUAGAACGUUCCAGUCCCGCCUGACACCUUCAUUCCCAAUGGAGAAGAAAUCCAACAGAGGAUUGAGCAUCA
B3: chr14:21343309:21343310:-_ENSMUSG00000021816_ENSMUST00000161445|mus_hu|motif|central (ssRNA)
RNA: GGGAGUUCUACAGUCCGACGAUCAGGAUCGGACCAUAACAAGUCACACAUUGGUCCAAAUGCAGGUGGCUCUUUGAAUCGGUCGGAUCUCCUAAUAUCAUCCAGUGUGUGUAUUUCUGGUGAAAGUCCACCAUGAACACAAAGCAACAGAGGAUUGAGCAUCA
B4: chr1:78194255:78194256:-_ENSG00000077254_ENST00000357428|hu_mus|motif|central (ssRNA)
RNA: GGGAGUUCUACAGUCCGACGAUCAUUGCUGUCCUCAGGAAAGCCUUUGGAGCCACUCUCAUUUUCUGCUUUCUCGCUGCUGCGGCAAGACUCGCACGACUGAAAAUCCACAUCUGACUGGCUCUUCUCUUCCUCCACCGUCUCCAACAGAGGAUUGAGCAUCA
B5: chr7:128503047:128503048:+_ENSG00000128524_ENST00000249289|hu_mus|FALSE|FALSE (ssRNA)
RNA: GGGAGUUCUACAGUCCGACGAUCGGUGGUAUCCUUCUCCACUACCAGGAAAUUAGGGUGGCGGUUCUUGUUUAGCUCCCCUAUGCCGCCCAACAGGAAACCAGUCACCGUGUCCUCGUCUCCAAUCACCGCGAUUAGCUUACCCAACAGAGGAUUGAGCAUCA
B6: chr1:66485654:66485655:+_ENSMUSG00000015222_ENSMUST00000024639|mus_mus|motif|central (ssRNA)
RNA: GGGAGUUCUACAGUCCGACGAUCAAUUUUUUAUAUAAAAUUGUAACAAUUACUACAGUUGGGGGAUGAAAUUAUUUCUCGGUGGUUUGUAAAGAAUGAAUAUGACACCUGCUCAGAGCCCACUCCUGCCAAGAGCUCAUGCCUCAACAGAGGAUUGAGCAUCA
B7: chr14:62214197:62214198:+_ENSG00000100644_ENST00000337138|hu_hu|FALSE|FALSE (ssRNA)
RNA: GGGAGUUCUACAGUCCGACGAUCAGCAUUAUUAUUUAUGUAAAAUGUGAAAAAAAAGGUGUAAAAAUUUUUCAACUGCCUAUGAUCAUGAUGAAAGGUUACUGCCUUCUUACAAAAAUUAUAUUGGCAUCUUCUUAAAAAUAACAACAGAGGAUUGAGCAUCA
B8: chrX:17854524:17854525:+_ENSMUSG00000037369_ENSMUST00000044484|mus_hu|motif|central (ssRNA)
RNA: GGGAGUUCUACAGUCCGACGAUCUCGUGAAUUACUCUCAUUAGUGACAAAAAGCAGAUCAAAAACCUCCACUUCACAAAUGCGGCAGUAAUGAGCUGGUUCUUCUUUUGUCCGCCCAUGCCAUAUAAUCUCUUUUCCUGCAGCCAACAGAGGAUUGAGCAUCA
B9: chr10:117127018:117127019:-_ENSMUSG00000020184_ENSMUST00000020408|mus_hu|FALSE|FALSE (ssRNA)
RNA: GGGAGUUCUACAGUCCGACGAUCAACAGAGCAAGACUCGGUCUCAAAAAAAAUAAUAAGUUACAUUUAAAUGUCAUAUACAUAUUUAAGAAAAAAAAAAACCAAGUACUUCUCAUUUAAGACAGAGUAGAAAUUAUUUAAAAUCAACAGAGGAUUGAGCAUCA
B10: chr1:58468927:58468928:-_ENSMUSG00000026034_ENSMUST00000148330|mus_mus|mus_mus_mus_hu_False|58_78 (ssRNA)
RNA: GGGAGUUCUACAGUCCGACGAUCAAUUACUGAAAAAGAUGUUCAUUACCUUAGCUAGGCCAUGUAUGAACCAAAUUAUCUAAAAAAAAUAAACAUGGCAAUAUAAAAAUGUUAAGAAUUUACAAAGCUGUACAAAAUAACUUACAACAGAGGAUUGAGCAUCA
B11: chr1:66485654:66485655:+_ENSMUSG00000015222_ENSMUST00000024639|mus_mus|FALSE|FALSE (ssRNA)
RNA: B6 RNA with G80U, G81A
B12: chr1:58468927:58468928:-_ENSMUSG00000026034_ENSMUST00000148330|mus_mus|mus_mus_mus_hu_False|18_78 (ssRNA)
RNA: B10 RNA with U78C, U80C, A84C, U118A, U119A, C122A, A123C, A124U, A125U, G126A
B13: chr14:48151594:48151595:+_ENSMUSG00000037536_ENSMUST00000168833|mus_mus|FALSE|FALSE (ssRNA)
RNA: GGGAGUUCUACAGUCCGACGAUCAUUGAAGUUUUUUUAAAAAAUUUUUAACCAGACAAAAGGAUGCACAACAUUUUAAUCUAUUAUAUGAUAUUGUCUUAUUCUGUGGUGAUUAUGUUUAGUCAGCUGUUCAUAAUAUACAAUCAACAGAGGAUUGAGCAUCA
B14: 30669026_30669146_122_CDS_ENSG00000108666_ENST00000577809|human|control|control (ssRNA)
RNA: GGGAGUUCUACAGUCCGACGAUCGCGAUAGCUGUAAAGACAGUAGUGGCUGCUGGACGGCGGCUCGAGUCUCCGCUCCUCGGCUGAGCCUCCCUCUUCGCUGCUCUCUAGUUCCUUUUCAUCUCCAUCCAUCGACUCCUGCAACAACAGAGGAUUGAGCAUCA
B15: 23382874_23385586_565_CDS_ENSMUSG00000026158_ENSMUST00000027343|mouse|control|control (ssRNA)
RNA: GGGAGUUCUACAGUCCGACGAUCUUCUCUCAGGGGGAAAAGCCAUUGGAUGUACGUGUGGUUGUGCUCCAGCUUCUCGUAGUCCCCUUUCCACUUAUUUAGAACCUCUUCAAUGUAAACACCAUCCGGCUUAAAUGGAAUUUUCAACAGAGGAUUGAGCAUCA
B16: chr1:39494447:39494448:+_ENSG00000168653_ENST00000372967|hu_mus|hu_hu_hu_mus_False|58_68 (ssRNA)
RNA: GGGAGUUCUACAGUCCGACGAUCGCACCGAGCGGCGUUCUUAUAGGGCUGUUCUGCGCUUAGGAACGUCAACCAUCGAUCUAUGUUGAUGCCCAGCUUUUUCUGUAUGUCAAGGAAAGGCAUGGCUCUGCAGUGCCCUUGUCACAACAGAGGAUUGAGCAUCA
B17: chr3:179287964:179287965:+_ENSG00000136518_ENST00000429709|hu_hu|hu_hu_hu_mus_True|38_38 (ssRNA)
RNA: GGGAGUUCUACAGUCCGACGAUCCUUGAGUGGUGAGAUGGCCUCCAUGUUCUCCCUGGGCACGCGGAGGGCAUUGGUGUCUAUGUAGUAGGUGGGCCCGCCUUGUUUGCCUUUGUCACCAUCAAUCUCCAUCAUUGUACUUCCCAACAGAGGAUUGAGCAUCA
B18: chr1:58468927:58468928:-_ENSMUSG00000026034_ENSMUST00000148330|mus_mus|mus_mus_mus_hu_False|18_88 (ssRNA)
RNA: GGGAGUUCUACAGUCCGACGAUCAAUUACUGAAAAAGAUGUUCAUUUAUUUGGUUUUGUACUUAAUGAACCAAAUUACCCAAACAAAAUAAACAUGGCAAUAUAAAAAUGUUAAGAAAAUAACUUACUGUACAAAAUAACUUACAACAGAGGAUUGAGCAUCA
B19: chr1:58468927:58468928:-_ENSMUSG00000026034_ENSMUST00000148330|mus_hu|FALSE|FALSE (ssRNA)
RNA: B10 RNA with G57U, C59U, C60A, A61C, G63U, U64A, U78C, U80C, A84C
B20: chr1:185277986:185277987:-_ENSG00000116679_ENST00000392007|hu_mus|FALSE|FALSE (ssRNA)
RNA: GGGAGUUCUACAGUCCGACGAUCCUGCUUGACUCGGUCCAUCUUCAGCUUCUUGGCUGCAGAAUAAACAUCUUUUACUAAUUCCUUAUCAGCUUUCAACUGAGCCGUGUAUGCAUAAUUCAGCAAGACUUCAACAGCUUCUGGCAACAGAGGAUUGAGCAUCA
B21: chr13:100194382:100194383:-_ENSMUSG00000052727_ENSMUST00000064762|mus_mus|FALSE|FALSE (ssRNA)
RNA: GGGAGUUCUACAGUCCGACGAUCUCCUGUAAAUGAAAACAUUUGUUAAAAAGUUCAUCUAUGAAAAGUUCUCGAGUAGCUAAAAAAAAAAAAAAAAAAAAAAAAAAUCUUCUGUACAUGUGUUCCCAUGUGUUGAAAUUAAUGCAACAGAGGAUUGAGCAUCA
B22: chr13:100194382:100194383:-_ENSMUSG00000052727_ENSMUST00000064762|mus_hu|FALSE|FALSE (ssRNA)
RNA: GGGAGUUCUACAGUCCGACGAUCUCCUGUAAAUGAAAACAUUUGUUAAAAAGUUCAUCUAUGAAAAGUUCUCACAUAUCUUAAAAAAAAAAUUCUUCUGUACACUUGUUCCCAUAAUUAUGUUGAAAUUAAUGGAAAAUUUAACAACAGAGGAUUGAGCAUCA
B23: chr13:100194382:100194383:-_ENSMUSG00000052727_ENSMUST00000064762|mus_mus|motif|central (ssRNA)
RNA: B21 RNA with U80G, A81G
B24: chr11:57926588:57926589:+_ENSMUSG00000020515_ENSMUST00000020822|mus_hu|FALSE|FALSE (ssRNA)
RNA: GGGAGUUCUACAGUCCGACGAUCGUCAAUCCCUUCCUCUUCAUGCUUCUGAAACUGUAGUCCUGAGUUAGCAAGGAGAUCUAUGGAAUCCUGGGAGUACAUGUCCUCUGUAAGGUUAAAUUUGAAAUUGAACUGCCAAGUAUUCAACAGAGGAUUGAGCAUCA
B25: chr15:80390846:80390847:+_ENSG00000086666_ENST00000559775|hu_hu|FALSE|FALSE (ssRNA)
RNA: GGGAGUUCUACAGUCCGACGAUCCUGUCCUGUAUCUUGAGACAGACAUUAGCUUUCUGCCUUCCCUAUUCUCAUAAGCAGCUACUUAAAAGUUUUGAAUUUUAUGCAAGAAAACAUUUUAAAGCCUUCUGUGUUUUACUGCAGCAACAGAGGAUUGAGCAUCA
B26: chr4:54876292:54876293:-_ENSG00000109220_ENST00000263921|perfect_dup|motif|central (ssRNA)
RNA: GGGAGUUCUACAGUCCGACGAUCCUAUAAAUAAAGUAAAUGCUAAUCUGGUCGAAAAAUCGGUGUCUUUGGUAAAAAUUCGGUGAGGAUGACAUAUUCCAUCAUGUUAUUCGUUUCACAUUUCCUUUUGCUCAGUCUCCAAUGCAACAGAGGAUUGAGCAUCA

Molecular target: T1, UNK ZnF1-3
Assay: nsRBNS (natural sequence RNA bind-n-seq); RBNS binding buffer (assumed for nsRBNS): 25 mM Tris pH 7.5, 150 mM KCl, 3 mM MgCl2, 0.01% Triton X-100, 500 ug/ml BSA, 20 U/ml SUPERase-In, 4 C; UNK is unkempt and MSI1 is Musashi-1; names of the RNAs are library labels; protein concentration not given here; high values mean tight binding

Row | Binder | binding signal
1 | B1 | 1.22 enrichment R
2 | B2 | 0.755 enrichment R
3 | B3 | 0.921 enrichment R
4 | B4 | 0.703 enrichment R
5 | B5 | 0.494 enrichment R
6 | B6 | 4.27 enrichment R
7 | B7 | 29 enrichment R
8 | B8 | 0.845 enrichment R
9 | B9 | 18 enrichment R
10 | B10 | 3.96 enrichment R
11 | B11 | 2.92 enrichment R
12 | B12 | 1.35 enrichment R
13 | B13 | 3.47 enrichment R
14 | B14 | 0.51 enrichment R
15 | B15 | 0.65 enrichment R
16 | B16 | 0.515 enrichment R
17 | B17 | 0.571 enrichment R
18 | B18 | 6.29 enrichment R
19 | B19 | 1.24 enrichment R
20 | B20 | 0.806 enrichment R
21 | B21 | 5.73 enrichment R
22 | B22 | 1.06 enrichment R
23 | B23 | 5.84 enrichment R
24 | B24 | 1.01 enrichment R
25 | B25 | 0.755 enrichment R
26 | B26 | 1.46 enrichment R
